Screening results deposited in PubChem by National Center for Advancing Translational Sciences (NCATS).
Shown are actives, neighbours in structure and some others; about 8.9% of the full set was active somewhere.
MCF10A rerep = DNA re-replication induction in MCF 10a cells | 350,000 compounds, 2.9% hits | Potency, µM (doses to about 46.1 µM), inactives show top-dose activity, positive = re-replication, most hits filed as activators | AID 624296 | MCF 10A DNA re-replication, Hoechst nuclear intensity, 48 h; note: potency is the fitted concentration of half-maximal effect; % of control where 0% means no effect; nearly all actives have a fitted effect of over 50% in size
D3 antag = blocks the human D3 dopamine receptor; D3R cells, DiscoveRx beta-arrestin luminescence, antagonist mode; active compounds read low; max response, negative = inhibition, %; 360,000 compounds, 2.5% hits; AID 652054; in the data active = max response below about -50%; inconclusive = no clear call, values can overlap the other calls; note: % is set by controls: 0 for no effect and ±100 for the full control effect
Target sequence (P35462 whole entry, looked up): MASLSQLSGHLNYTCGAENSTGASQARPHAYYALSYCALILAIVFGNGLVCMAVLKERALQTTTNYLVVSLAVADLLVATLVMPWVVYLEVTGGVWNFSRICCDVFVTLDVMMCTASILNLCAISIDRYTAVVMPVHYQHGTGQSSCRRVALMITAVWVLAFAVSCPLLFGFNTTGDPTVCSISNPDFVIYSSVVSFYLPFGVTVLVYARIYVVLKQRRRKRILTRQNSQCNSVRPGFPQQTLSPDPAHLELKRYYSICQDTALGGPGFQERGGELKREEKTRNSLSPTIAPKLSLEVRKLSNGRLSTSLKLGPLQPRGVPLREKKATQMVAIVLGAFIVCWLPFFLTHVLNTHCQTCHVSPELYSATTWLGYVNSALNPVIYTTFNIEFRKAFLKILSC
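Cells expressing the human receptor were seeded at 1500 cells/well, incubated overnight at 37 degrees C in 5% CO2, then exposed to library compounds with dopamine controls for 90 minutes at 37 degrees C before luminescent detection.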
DRD3 agonist = activates the human D3 dopamine receptor. P35462. D3R DiscoveRx beta-arrestin cells, luminescence, 90 min. max activation, %. 410,000 compounds, 0.58% hits. AID 652048; in the data active = max activation above about 30%; note: 0% is about no effect
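Cells at 1500/well, incubated overnight, then treated with pinned compounds (dopamine as control) for 90 min at 37 degrees C. DiscoveRx reagent added for 30 - 60 minutes at room temperature; luminescence read.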
KB-3-1 cytotox = KB-3-1 parental cell cytotoxicity; KB-3-1 viability, CellTiter-Glo ATP luminescence, 72 h; Potency, µM (series often up to 46.1 µM), hits mostly cytotoxic; 400,000 compounds, 1.4% hits; AID 1347075; note: potency is the fitted concentration of half-maximal effect; % is set by controls: 0 for no effect and ±100 for the full control effect; nearly all actives have a fitted effect of over 60% in size
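KB-3-1 cells, DMEM (no phenol red) + 10% FBS; compound by pin transfer, 72 h, 37 °C. Readout: CellTiter-Glo luminescence after 10 min. Data normalized, curve-fitted.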
SW480 rerep = inducers of DNA re-replication in SW480 colon cancer cells. AID 624297. SW480 DNA re-replication, Hoechst DNA content imaging, 48 h. 340,000 compounds, 1.8% hits. Potency, µM (titrated, usually from 46.1 µM), inactives show top-dose re-replication activation, actives largely listed as activators; note: potency is the fitted concentration of half-maximal effect; % of control where 0% means no effect; nearly all actives have a fitted effect of over 55% in size
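Image-based DNA-content assay: after two days of treatment, nuclei were labelled with the DNA dye Hoechst and imaged, and hits were compounds raising the count of nuclei showing high fluorescence intensity.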
KB-V1 cytotox = kills drug-selected multidrug resistant KB-V1 cells; KB-V1 MDR cells viability, CellTiter-Glo, 72 h; Potency, µM (doses to about 46.1 µM), hits mostly cytotoxic; 400,000 compounds, 3.4% hits; AID 1347076; note: potency is the fitted concentration of half-maximal effect; % is set by controls: 0 for no effect and ±100 for the full control effect; nearly all actives have a fitted effect of over 60% in size
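Cells of the MDR subline KB-V1 are plated, dosed with compound at multiple concentrations, and incubated 72 h at 37 degrees C; CellTiter-Glo is then added and luminescence read after 10 min.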
* hit, by the source's call; i = inactive; u = inconclusive; x = not tested or not shown; [ ] = dose if it differs, or a comment. Unless noted, calls come from the whole dose curve; as a rule, active = well fitted curve in the direction sought with a large enough effect; inconclusive = small, poorly fitted or top-dose-only effect, or another doubt; inactive = no such curve, though single readings can be large; an effect the other way counts as inactive or inconclusive.

SMILES	MCF10A rerep	D3 antag	DRD3 agonist	KB-3-1 cytotox	SW480 rerep	KB-V1 cytotox
CCS(=O)(=O)c1nc(S(=O)(=O)c2ccc(Cl)cc2)c(N2CCN(CCO)CC2)s1	0%	-18	-14	i	-6%	i
CCc1nnc(NS(=O)(=O)c2ccc(NC(=S)NC(=O)c3ccc(Br)cc3)cc2)s1	u	-65*	-16	i	-1%	i
CC[C@H](C)[C@@H]1NC(=O)[C@@H](CC(C)C)NC(=O)[C@H](C(C)C)NC(=O)[C@H]2CSSC[C@H](NC1=O)C(=O)N2	x	4	6	1.2µM*	x	i
CCCSc1oc(-c2cccs2)nc1S(=O)(=O)c1ccc(Cl)cc1	x	x	8	i	x	i
O=C1C(C=Nc2ccccc2O)=C(O)c2ccccc21	5.2µM*	-17	-8	i	u	i
Cc1cc(C)cc(OCC(=O)N(Cc2ccco2)Cc2ccccc2Cl)c1	x	x	-4	x	x	x
O=C(NCCc1ccc(Cl)cc1)c1cnc2sc(N3CCOCC3)nn2c1=O	x	x	-2	i	x	u
CCc1ccc(NC(=S)NCC2CCCN2CC)cc1 (centres undefined)	1%	-75*	-27	i	3%	i
COc1ccc(NC(=O)c2sc3nc4c(cc3c2N)CCCCCC4)cc1OC	x	x	-1	i	x	i
Cc1ccc(S(=O)(=O)N(CCCO)CC(O)CON=C2c3ccccc3-c3ccccc32)cc1 (centres undefined)	18µM*	32	7	u	u	u
CCC(=O)Nc1ccc(S(=O)(=O)Nc2cccc(C)c2)cc1OC	u	u	-13	u	7%	18µM*
Cc1cccc(C)c1Nc1ncccc1C(=O)O	x	x	11	x	x	x
COc1ccc(C(CNC(=O)c2oc3cc(Br)ccc3c2C)N2CCCCC2)cc1 (centres undefined)	4%	-86*	-14	i	1%	u
CC(C)(C)n1nnnc1C(c1cccc(C(F)(F)F)c1)N1CCC(O)CC1 (centres undefined)	11%	-17	-1	0.0046µM*	-15%	i
Cc1ccc(NC(=O)CCCn2c3ccccc3c(=O)c3cc(C)ccc32)c(Br)c1	x	x	39*	x	x	x
COc1ccc(Br)cc1[C@H]1[C@@H]2C=CCC[C@@]2(C)C(=O)N1Cc1ccccc1	u	-55*	-36	u	11%	u
CC(=O)c1cccc(NS(=O)(=O)c2cc(-c3onc(C)c3C)ccc2C)c1	x	x	5	15µM*	x	u
CCCn1nc(C(=O)NC2CCCCCC2)c2ccccc2c1=O	8%	7	-10	i	0%	5.8µM*
CCCCNC(=O)Nc1ccc2c(c1)N(C)C(=O)c1ccccc1S2	18%	0	0	i	-1%	i
CC1(C)Oc2ccc(C(=O)NC3CCCC3)cc2N(CC(=O)NC2CCCC2)C1=O	-3%	-76*	-5	i	1%	i
Cc1ccc(SCCNC(=S)Nc2ccccc2)cc1	9%	22	-2	i	0%	i
COc1cc(C(=O)c2ccc3c(c2)OCO3)cc(OC)c1OC	u	35	10	4.6µM*	2.1µM*	3.3µM*
CCS(=O)(=O)c1ncc(N(Cc2cccc(F)c2)Cc2ccco2)c(C(=O)Nc2ccccc2Cl)n1	x	x	8	i	x	i
CCc1c(C#N)c(SCc2c(C)noc2C)nc2c1C(=O)CC(C)(C)C2	9.2µM*	10	-11	i	-5%	u
COC(=O)c1cc(NC(=O)Cn2ncc3c([nH]c4ccccc43)c2=O)cc(C(=O)OC)c1	x	x	4	i	x	i
Cc1cccc(C)c1NS(=O)(=O)c1ccc(-c2cnc(C3CC3)o2)cc1	u	-12	-4	0.023µM*	u	0.73µM*
